Test results reported in PubChem BioAssay (NCI).
Compounds without any hit were thinned out: in the full panel of roughly 83,000, 20% have a hit.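 Testing used 96-well plates and a 48-hour single-concentration exposure. Example: -40 means 40% of the starting cells died.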 A number with no mark means an inactive call. Active and inactive are the calls of the source. The calls were made as follows: active = growth percent below 10; inactive = the rest.

Key:
Experiment in all cases: NCI-60 one-dose screen, 48 h (100 = growth as untreated, 0 = no growth, -100 = all killed)
Settings in all cases: 10 µM unless noted
HCT-15 colon = tested on: HCT-15 colon
HT29 colon = tested on: HT29 colon
SNB-75 CNS = tested on: SNB-75 CNS
SNB-19 CNS = tested on: SNB-19 CNS
U251 CNS = tested on: U251 CNS
PC-3 prostate = tested on: PC-3 prostate
SK-MEL-5 melanoma = tested on: SK-MEL-5 melanoma
UACC-62 melanoma = tested on: UACC-62 melanoma
LOX IMVI melanoma = tested on: LOX IMVI melanoma
SK-MEL-28 melanoma = tested on: SK-MEL-28 melanoma
SK-MEL-2 melanoma = tested on: SK-MEL-2 melanoma
SN12C renal = tested on: SN12C renal
UO-31 renal = tested on: UO-31 renal
TK-10 renal = tested on: TK-10 renal
ACHN renal = tested on: ACHN renal
CAKI-1 renal = tested on: CAKI-1 renal
A498 renal = tested on: A498 renal
CCRF-CEM leukemia = tested on: CCRF-CEM leukemia
MOLT-4 leukemia = tested on: MOLT-4 leukemia
EKVX NSCLC = tested on: EKVX NSCLC

SMILES	growth (HCT-15 colon)	growth (HT29 colon)	growth (SNB-75 CNS)	growth (SNB-19 CNS)	growth (U251 CNS)	growth (PC-3 prostate)	growth (SK-MEL-5 melanoma)	growth (UACC-62 melanoma)	growth (LOX IMVI melanoma)	growth (SK-MEL-28 melanoma)	growth (SK-MEL-2 melanoma)	growth (SN12C renal)	growth (UO-31 renal)	growth (TK-10 renal)	growth (ACHN renal)	growth (CAKI-1 renal)	growth (A498 renal)	growth (CCRF-CEM leukemia)	growth (MOLT-4 leukemia)	growth (EKVX NSCLC)
NC(=N\N=C/c1ccc(Cl)cc1Cl)/C(N)=N\N=C/c1ccc(Cl)cc1Cl	82.9%	52.5%	8.06% (active)	69.8%	36.2%	89.2%	108%	94.9%	74%	110%	63.7%	67.7%	49.8%	29.7%	17.4%	69.9%	-2.93% (active)	3.15% (active)	96.6%	–
O=C(Nc1ccc(Oc2cccc(F)c2)c(Cl)c1)c1cnccn1	31.2%	9.13% (active)	0.855% (active)	40.4%	25.7%	16.7%	9.61% (active)	33.5%	43.9%	60.6%	37.7%	45.6%	43.4%	59.5%	37.7%	25.2%	–	–	41.2%	–
O=C(Nc1ccccc1C(F)(F)F)C1=NCCCCN1	97.8%	98.7%	88%	97.7%	103%	96.5%	100%	93.3%	96.2%	106%	104%	98%	86.2%	98.8%	103%	96.6%	–	–	99.2%	–
CC(CN)[C@@H]1CC[C@]2(CO)CC[C@]3(C)[C@H](CC[C@@H]4[C@@]5(C)CCC(NCCO)C(C)(C)[C@@H]5CC[C@]43C)[C@@H]12 (stereo not given in full)	38.4%	1.25% (active)	59.5%	78.5%	18.4%	69.4%	32.9%	91.9%	-64.4% (active)	-5.2% (active)	94.4%	80.1%	69.7%	93.4%	95%	59.9%	87.2%	6.44% (active)	18.3%	–
COc1cc(/C=C2\C(=O)N(CCOc3cc(O)c4c(=O)cc(-c5ccccc5)oc4c3)c3ccccc32)cc(OC)c1O	28%	136%	44.9%	65.3%	39.7%	76.2%	68.1%	24.6%	36.7%	83.6%	74.1%	65.9%	63.5%	109%	66.9%	59.3%	127%	–	51.8%	–
C#CCOc1cccc(Nc2c(Cl)c(CCl)nc3ccc(Oc4ccccc4)cc23)c1	12.3%	7.96% (active)	75.5%	62.5%	24.9%	78%	30.4%	39.9%	-34.1% (active)	65.4%	37.4%	5.93% (active)	61.7%	76.5%	63.5%	76.1%	99.7%	9.4% (active)	14%	–
c1ccc(-c2nc(N3CCNCC3)c3oc(-c4ccccc4)nc3n2)cc1	-75.6% (active)	-26.2% (active)	-95.9% (active)	-27.9% (active)	-57% (active)	-27.9% (active)	-93.3% (active)	-82% (active)	-81.9% (active)	-95% (active)	-34.1% (active)	–	–	-71.3% (active)	-100% (active)	-94% (active)	88.2%	-31.1% (active)	-24.9% (active)	-68.4% (active)
Cn1cc(-c2ccc3c(Nc4cccc(NC(=O)Nc5cccc(F)c5)c4)ncnc3c2)cn1	37.8%	32.8%	43.8%	65%	28.4%	33.6%	41.4%	32.4%	41.9%	49.6%	43.2%	30.1%	23.7%	39.4%	15.2%	39.8%	41.9%	4.27% (active)	14.3%	–
COC(=O)[C@H](C)NC(=O)[C@@H]1CCCN1C(=O)CNC(=O)[C@H](C)N	97.4%	104%	78.3%	98.6%	103%	102%	101%	88.8%	96.3%	118%	113%	105%	91.2%	95.5%	108%	88.4%	93.2%	115%	102%	–
